This is an account of results in the supplement of paper PMC10849652.

Common to all, as to test: log2 fold change, soluble protein after heating vs DMSO (PISA); higher = thermal stabilisation; K562 lysate, 10 uM; active = over 0.2 and 3.5 SD of the protein, either way, in both replicates (recomputed)
Compound in one assay: Cc1cn(-c2cc(NC(=O)c3ccc(C)c(Nc4nccc(-c5cccnc5)n4)c3)cc(C(F)(F)F)c2)cn1 [nilotinib]
The method in brief:
(§1)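 A 30 min treatment with 10 μM compound was applied to crude K562 extract at 1 mg/mL protein in PBS pH 7.4 with 1 mM MgCl2. Heating for 3 min spanned 48°C-58°C, after which aliquots were pooled, adjusted to 0.5% NP-40 at 4°C and spun at 21,000xg for 90 min. TMTpro 16plex LC-MS/MS of the supernatant, with channel sums equalised, gave values recorded as log-two fold change in thermal stability against solvent controls, from duplicates.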

Compound in assay [1]: Cc1nc(Nc2n[nH]c3c2CN(C(=O)N[C@H](CN(C)C)c2ccccc2)C3(C)C)c2sccc2n1
The method in brief: as §1

Compound in a further assay: Cc1nc(Nc2ncc(C(=O)Nc3c(C)cccc3Cl)s2)cc(N2CCN(CCO)CC2)n1 [dasatinib]
The method in brief: as §1

Compound in assay [2]: Cc1ncc(-c2ccnc(Nc3ccc(S(C)(=O)=O)cc3)n2)n1C(C)C
Summed up:
as §1

Compound in assay [3]: Cn1cc(-c2ccc3c(c2)CCN3C(=O)Cc2cccc(C(F)(F)F)c2)c2c(N)ncnc21
The method in brief:
as §1

Compound in another assay: Cn1cc(CNCC2CCN(c3ncc(C(=O)NO)cn3)CC2)c2ccccc21 [quisinostat]
Summed up: as §1

Compound in the next assay: Cn1cncc1[C@@](N)(c1ccc(Cl)cc1)c1ccc2c(c1)c(-c1cccc(Cl)c1)cc(=O)n2C [tipifarnib]
The method in brief:
as §1

Compound in assay [4]: NC(=O)Nc1cc(-c2cccc(F)c2)sc1C(=O)N[C@H]1CCCNC1
The method in brief: as §1

Compound in assay [5]: NC(=O)c1cnc(N[C@@H]2CCCC[C@@H]2N)nc1Nc1cccc(-n2nccn2)c1
The method in brief:
as §1

Compound in assay [6]: NC1(c2ccc(-c3nc4ccn5c(=O)[nH]nc5c4cc3-c3ccccc3)cc2)CCC1
Summed up: as §1

Compound in assay [7]: NCC(=O)Nc1ccc(-n2nc(C(F)(F)F)cc2-c2ccc3c(ccc4ccccc43)c2)cc1
Summed up: as §1

Compound in a further assay: O=C(CCCCCCC(=O)Nc1ccccc1)NO [vorinostat]
The method in brief: as §1

Compound in the next assay: O=C(O)c1ccc2c(c1)nc(Nc1cccc(Cl)c1)c1ccncc12 [silmitasertib]
Summed up: as §1

Compound in assay [8]: O=C1NC(=O)C(c2cnc3ccccn23)=C1c1cn2c3c(cc(F)cc13)CN(C(=O)N1CCCCC1)CC2
The method in brief: as §1

Compound in the next assay: c1cn2cc(-c3ccc4cn[nH]c4c3)nc(Nc3ccc(N4CCOCC4)cc3)c2n1 [entospletinib]
Summed up:
as §1

Targets with a hit are over-represented here; the source holds about 8,800 in all. About 0.5% of all pairs of compound and target were hits. Unmarked numbers belong to inactive results.

UniProt Q9Y4P8, sequence (Q9Y4P8 whole entry, looked up): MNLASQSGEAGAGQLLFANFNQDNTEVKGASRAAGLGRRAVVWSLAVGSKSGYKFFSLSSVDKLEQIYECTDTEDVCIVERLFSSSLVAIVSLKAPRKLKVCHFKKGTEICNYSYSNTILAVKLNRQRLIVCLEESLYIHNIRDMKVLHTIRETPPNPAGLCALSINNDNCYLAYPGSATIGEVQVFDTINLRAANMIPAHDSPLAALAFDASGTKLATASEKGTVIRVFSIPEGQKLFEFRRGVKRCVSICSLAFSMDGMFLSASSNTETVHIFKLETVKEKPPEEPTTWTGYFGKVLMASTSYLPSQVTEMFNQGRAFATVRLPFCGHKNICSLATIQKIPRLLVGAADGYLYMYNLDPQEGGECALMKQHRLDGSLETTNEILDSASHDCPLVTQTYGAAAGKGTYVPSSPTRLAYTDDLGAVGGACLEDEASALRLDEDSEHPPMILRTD
UniProt Q9H270, sequence (Q9H270 whole entry, looked up): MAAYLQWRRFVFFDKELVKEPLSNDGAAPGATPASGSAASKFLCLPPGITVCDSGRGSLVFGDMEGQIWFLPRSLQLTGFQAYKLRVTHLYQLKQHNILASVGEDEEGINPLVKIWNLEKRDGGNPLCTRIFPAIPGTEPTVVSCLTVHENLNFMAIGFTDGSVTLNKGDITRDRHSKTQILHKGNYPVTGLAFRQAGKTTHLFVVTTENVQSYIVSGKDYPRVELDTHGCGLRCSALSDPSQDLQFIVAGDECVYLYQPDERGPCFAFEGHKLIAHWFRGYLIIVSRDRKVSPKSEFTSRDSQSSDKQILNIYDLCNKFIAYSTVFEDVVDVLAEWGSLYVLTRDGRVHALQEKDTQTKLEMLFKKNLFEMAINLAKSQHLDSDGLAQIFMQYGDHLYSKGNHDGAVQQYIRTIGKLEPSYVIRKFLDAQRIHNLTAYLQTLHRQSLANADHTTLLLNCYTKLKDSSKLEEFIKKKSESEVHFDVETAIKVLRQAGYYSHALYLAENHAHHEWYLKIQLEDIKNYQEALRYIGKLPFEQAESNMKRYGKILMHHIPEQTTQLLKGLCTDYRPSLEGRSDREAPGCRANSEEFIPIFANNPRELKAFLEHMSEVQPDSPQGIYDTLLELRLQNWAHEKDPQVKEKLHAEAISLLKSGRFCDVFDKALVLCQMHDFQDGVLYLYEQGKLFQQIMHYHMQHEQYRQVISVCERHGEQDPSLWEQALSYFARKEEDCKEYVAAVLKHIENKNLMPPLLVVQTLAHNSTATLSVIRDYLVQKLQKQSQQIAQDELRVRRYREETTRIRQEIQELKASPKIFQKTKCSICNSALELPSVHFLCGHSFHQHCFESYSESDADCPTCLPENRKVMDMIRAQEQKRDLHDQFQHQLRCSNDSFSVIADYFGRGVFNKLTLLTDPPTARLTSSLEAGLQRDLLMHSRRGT
UniProt P50552, sequence (P50552 whole entry, looked up): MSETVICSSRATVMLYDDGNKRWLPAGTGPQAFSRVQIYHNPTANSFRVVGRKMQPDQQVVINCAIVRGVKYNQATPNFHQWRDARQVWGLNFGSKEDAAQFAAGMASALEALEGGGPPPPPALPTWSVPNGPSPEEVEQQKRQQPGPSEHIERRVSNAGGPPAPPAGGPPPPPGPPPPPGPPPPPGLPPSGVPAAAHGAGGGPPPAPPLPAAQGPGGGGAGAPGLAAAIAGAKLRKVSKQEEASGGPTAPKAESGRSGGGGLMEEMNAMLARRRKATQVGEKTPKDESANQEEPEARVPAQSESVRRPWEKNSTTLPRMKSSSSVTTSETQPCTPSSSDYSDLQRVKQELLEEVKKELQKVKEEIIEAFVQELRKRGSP
UniProt A8MPS7, sequence (A8MPS7 whole entry, looked up): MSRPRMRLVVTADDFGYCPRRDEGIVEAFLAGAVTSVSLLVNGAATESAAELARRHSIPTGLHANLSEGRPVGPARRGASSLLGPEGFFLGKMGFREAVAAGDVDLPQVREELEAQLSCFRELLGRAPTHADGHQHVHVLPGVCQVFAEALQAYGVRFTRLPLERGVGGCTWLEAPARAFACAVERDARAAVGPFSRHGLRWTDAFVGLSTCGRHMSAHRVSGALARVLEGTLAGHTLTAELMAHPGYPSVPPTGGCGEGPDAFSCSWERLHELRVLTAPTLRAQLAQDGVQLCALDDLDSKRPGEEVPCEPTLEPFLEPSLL
UniProt Q9H269, sequence (Q9H269 whole entry, looked up): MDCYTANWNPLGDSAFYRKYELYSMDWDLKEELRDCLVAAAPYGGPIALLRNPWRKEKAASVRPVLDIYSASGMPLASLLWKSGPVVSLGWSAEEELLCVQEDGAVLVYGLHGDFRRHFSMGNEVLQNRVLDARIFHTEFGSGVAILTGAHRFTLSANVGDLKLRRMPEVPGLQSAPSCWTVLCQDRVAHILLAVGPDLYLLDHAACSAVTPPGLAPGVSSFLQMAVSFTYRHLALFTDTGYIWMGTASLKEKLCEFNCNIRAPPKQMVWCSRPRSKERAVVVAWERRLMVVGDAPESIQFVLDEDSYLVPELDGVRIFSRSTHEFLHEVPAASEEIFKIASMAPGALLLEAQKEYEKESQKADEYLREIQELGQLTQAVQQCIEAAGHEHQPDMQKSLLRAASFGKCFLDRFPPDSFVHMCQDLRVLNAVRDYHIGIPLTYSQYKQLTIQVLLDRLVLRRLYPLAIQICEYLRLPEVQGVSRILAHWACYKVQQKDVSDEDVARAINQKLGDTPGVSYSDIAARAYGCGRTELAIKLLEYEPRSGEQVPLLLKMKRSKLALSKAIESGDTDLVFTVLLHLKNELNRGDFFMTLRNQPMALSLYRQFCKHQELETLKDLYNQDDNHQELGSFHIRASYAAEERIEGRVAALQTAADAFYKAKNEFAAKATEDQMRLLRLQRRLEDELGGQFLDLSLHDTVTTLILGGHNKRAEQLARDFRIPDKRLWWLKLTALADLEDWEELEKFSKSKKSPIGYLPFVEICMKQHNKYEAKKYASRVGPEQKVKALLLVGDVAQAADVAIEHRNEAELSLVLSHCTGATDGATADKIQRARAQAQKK
UniProt Q9NQZ2, sequence (Q9NQZ2 whole entry, looked up): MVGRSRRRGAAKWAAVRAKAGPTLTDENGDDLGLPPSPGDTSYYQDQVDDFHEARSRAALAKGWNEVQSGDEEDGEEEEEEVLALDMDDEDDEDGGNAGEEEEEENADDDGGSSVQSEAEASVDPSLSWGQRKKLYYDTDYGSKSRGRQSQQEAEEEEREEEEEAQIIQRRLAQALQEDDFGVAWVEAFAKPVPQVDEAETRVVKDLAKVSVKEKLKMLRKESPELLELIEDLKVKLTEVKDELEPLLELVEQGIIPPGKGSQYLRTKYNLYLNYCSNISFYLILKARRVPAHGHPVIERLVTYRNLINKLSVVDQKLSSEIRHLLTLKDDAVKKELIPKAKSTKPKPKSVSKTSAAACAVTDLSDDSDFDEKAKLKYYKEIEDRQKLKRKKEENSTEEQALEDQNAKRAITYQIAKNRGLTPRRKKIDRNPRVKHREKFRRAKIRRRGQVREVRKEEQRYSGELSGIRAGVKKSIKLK
UniProt Q5VZL5, sequence (Q5VZL5 whole entry, looked up): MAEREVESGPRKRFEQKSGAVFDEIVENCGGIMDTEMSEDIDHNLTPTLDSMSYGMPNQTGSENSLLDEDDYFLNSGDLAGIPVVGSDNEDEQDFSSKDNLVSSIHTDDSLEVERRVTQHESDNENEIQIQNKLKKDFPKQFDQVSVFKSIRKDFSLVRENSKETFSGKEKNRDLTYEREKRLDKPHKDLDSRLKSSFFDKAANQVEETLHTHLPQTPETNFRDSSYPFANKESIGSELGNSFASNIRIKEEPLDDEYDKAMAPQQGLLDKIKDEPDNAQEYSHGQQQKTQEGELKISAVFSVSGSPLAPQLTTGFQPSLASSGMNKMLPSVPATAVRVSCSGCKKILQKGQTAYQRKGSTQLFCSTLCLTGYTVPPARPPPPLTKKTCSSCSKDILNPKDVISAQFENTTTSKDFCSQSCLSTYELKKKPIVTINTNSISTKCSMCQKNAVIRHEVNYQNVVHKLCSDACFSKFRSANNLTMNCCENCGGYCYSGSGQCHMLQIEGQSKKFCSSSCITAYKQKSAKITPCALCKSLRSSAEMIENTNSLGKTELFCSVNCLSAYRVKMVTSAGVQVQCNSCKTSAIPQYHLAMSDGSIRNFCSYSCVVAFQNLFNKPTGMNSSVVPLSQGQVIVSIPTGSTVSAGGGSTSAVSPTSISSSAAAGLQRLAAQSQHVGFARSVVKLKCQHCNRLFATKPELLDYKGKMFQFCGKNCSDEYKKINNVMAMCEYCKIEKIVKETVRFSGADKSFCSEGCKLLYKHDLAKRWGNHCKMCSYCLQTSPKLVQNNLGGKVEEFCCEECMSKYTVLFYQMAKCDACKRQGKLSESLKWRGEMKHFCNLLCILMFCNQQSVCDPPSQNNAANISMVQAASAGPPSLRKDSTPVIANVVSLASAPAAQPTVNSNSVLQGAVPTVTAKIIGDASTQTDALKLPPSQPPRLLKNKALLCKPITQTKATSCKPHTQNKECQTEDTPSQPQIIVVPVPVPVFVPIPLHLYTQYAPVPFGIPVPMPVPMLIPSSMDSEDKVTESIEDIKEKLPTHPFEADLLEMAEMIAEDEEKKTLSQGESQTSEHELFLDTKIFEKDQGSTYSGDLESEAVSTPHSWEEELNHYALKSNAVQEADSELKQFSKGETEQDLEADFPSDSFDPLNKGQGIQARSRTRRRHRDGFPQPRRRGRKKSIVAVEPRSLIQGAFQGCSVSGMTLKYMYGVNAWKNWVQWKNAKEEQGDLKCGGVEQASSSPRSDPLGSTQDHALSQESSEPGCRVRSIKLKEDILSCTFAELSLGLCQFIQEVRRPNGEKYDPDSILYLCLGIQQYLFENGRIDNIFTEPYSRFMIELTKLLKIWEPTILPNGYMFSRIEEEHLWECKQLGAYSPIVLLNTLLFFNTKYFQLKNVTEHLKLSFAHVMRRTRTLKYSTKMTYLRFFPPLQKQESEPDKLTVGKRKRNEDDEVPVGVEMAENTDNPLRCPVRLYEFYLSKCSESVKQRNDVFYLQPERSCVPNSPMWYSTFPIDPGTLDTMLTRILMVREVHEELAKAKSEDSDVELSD

On to UTP3 (UniProt Q9NQZ2), for which the log2 fold change is -0.106 with nilotinib; 0.008 in [1]; -0.048 with dasatinib; -0.054 in [2]; -0.023 in assay [3]; 0.014 with quisinostat. The log2 fold change in the assay with tipifarnib is 0.051; in assay [4], 0.065; in assay [5], 0.002; in [6], 0; in assay [7], 0.307 (active); in the assay with vorinostat, 0.143. The log2 fold change in the assay with silmitasertib was 0.022; in assay [8], -0.039; with entospletinib, 0.02.
On to VANGL1 (UniProt Q8TAA9), for which the log2 fold change with nilotinib was -0.086; in assay [1], -0.067; with dasatinib, -0.019; in assay [2] it was 0.079; in [3], -0.036; with quisinostat, 0.014. Further, the log2 fold change with tipifarnib is 0.042; in assay [4] it was 0.009; in assay [5], 0.121; in assay [6], 0.034; in assay [7], -0.04; with vorinostat it was 0.085. The log2 fold change with silmitasertib is 0.159; in assay [8], -0.031; with entospletinib, -0.009.
Regarding YDJC (UniProt A8MPS7), the log2 fold change with nilotinib was -0.027; in assay [1] it was 0.045; in the assay with dasatinib it was -0.1; in [2] it was -0.044; in assay [3], -0.02; in the assay with quisinostat, -0.03. In addition, the log2 fold change is -0.045 with tipifarnib; -0.001 in [4]; 0.021 in assay [5]; 0.074 in assay [6]; 0.048 in assay [7]; -0.443 (active) with vorinostat. In addition, the log2 fold change with silmitasertib is 0.023; in assay [8], -0.051; with entospletinib it was 0.051.
For the target VPS16 (UniProt Q9H269), the log2 fold change is 0 in the assay with nilotinib; 0.011 in [1]; -0.013 in the assay with dasatinib; 0.014 in [2]; 0.021 in assay [3]; -0.095 with quisinostat. Moreover, the log2 fold change was -0.012 with tipifarnib; 0.022 in [4]; 0.004 in assay [5]; 0.009 in assay [6]; -0.047 in assay [7]; -0.543 (active) with vorinostat. Moreover, the log2 fold change with silmitasertib was 0.076; in [8], -0.01; with entospletinib it was 0.03.
For the target VPS11 (UniProt Q9H270), the log2 fold change was -0.007 with nilotinib; -0.008 in assay [1]; -0.003 with dasatinib; -0.018 in assay [2]; -0.002 in assay [3]; -0.055 with quisinostat. For the same target, the log2 fold change is -0.002 in the assay with tipifarnib; 0.06 in assay [4]; -0.003 in assay [5]; 0.003 in [6]; 0.023 in assay [7]; -0.509 (active) with vorinostat. Besides, the log2 fold change was -0.009 in the assay with silmitasertib, 0.011 in assay [8] and -0.006 with entospletinib.
Turning to ZMYM4 (UniProt Q5VZL5), the log2 fold change is -0.016 with nilotinib; 0.003 in [1]; -0.001 in the assay with dasatinib; -0.005 in [2]; -0.061 in [3]; -0.028 with quisinostat. Moreover, the log2 fold change is -0.051 in the assay with tipifarnib; 0.067 in [4]; 0.021 in assay [5]; -0.003 in [6]; 0.05 in [7]; -0.383 (active) with vorinostat. In addition, the log2 fold change with silmitasertib is -0.016; in assay [8], 0.009; in the assay with entospletinib, -0.013.
As to UPF3B (UniProt Q9BZI7), the log2 fold change was -0.016 with nilotinib; 0.012 in assay [1]; 0.004 with dasatinib; 0.014 in assay [2]; 0.005 in assay [3]; -0.013 with quisinostat. The log2 fold change with tipifarnib is 0.014; in [4], 0.022; in assay [5], -0.025; in assay [6], -0.003; in [7], 0.022; with vorinostat it was 0.075. The log2 fold change in the assay with silmitasertib was -0.02; in assay [8], -0.043; in the assay with entospletinib, -0.049.
As for ZC3H11A (UniProt O75152), the log2 fold change was -0.021 in the assay with nilotinib; -0.006 in assay [1]; -0.021 in the assay with dasatinib; 0.041 in [2]; -0.022 in [3]; -0.094 in the assay with quisinostat. Further, the log2 fold change was -0.007 with tipifarnib; 0 in [4]; 0.004 in assay [5]; 0.035 in [6]; 0.123 in [7]; -0.375 (active) with vorinostat. For the same target, the log2 fold change is -0.026 with silmitasertib, 0.062 in assay [8] and -0.009 in the assay with entospletinib.
As to WIPI2 (UniProt Q9Y4P8), the log2 fold change is 0.032 in the assay with nilotinib; 0.043 in [1]; 0.007 with dasatinib; -0.018 in [2]; -0.004 in assay [3]; -0.054 with quisinostat. For the same target, the log2 fold change with tipifarnib is 0.011; in assay [4], 0.053; in assay [5], -0.005; in assay [6], 0.021; in assay [7], -0.036; with vorinostat, -0.303 (active). The log2 fold change was 0.033 in the assay with silmitasertib, -0.005 in [8] and -0.008 with entospletinib.
As for VASP (UniProt P50552), the log2 fold change was -0.025 in the assay with nilotinib; -0.002 in assay [1]; -0.061 in the assay with dasatinib; -0.014 in assay [2]; -0.001 in assay [3]; 0.012 with quisinostat. For the same target, the log2 fold change was 0.008 in the assay with tipifarnib; -0.012 in [4]; -0.006 in assay [5]; 0.013 in assay [6]; 0.035 in assay [7]; 0.015 with vorinostat. In addition, the figures for the log2 fold change (with silmitasertib; in assay [8]; with entospletinib) were 0.015, 0.01 and -0.013, respectively.
